Assay [1] concerns Wnt5a (protein binding on small-molecule microarray). Put plainly: Wnt5a binders on small-molecule microarray, primary screen, biophysical, 635/667 nm fluorescence (AID 1142).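 Note: fluorescence read at 667 nm with signal to noise per printed feature.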 The following applies: 635 nm fluorescence, higher = more signal.
The nature of assay [2]: cell viability in Huh7 cells, primary screen, cytotoxicity control for HCV replication inhibitor project, CellTiter-Glo luminescence, basal, 48 h (AID 1143).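 Note: Huh7 hepatoma cells carrying a hepatitis C replication reporter with no stimulus; test concentration not given here.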 The following applies: Huh7 HCV replicon, higher = more signal, called active from +8 up or from −8 down.
A short description of assay [3]: P. aeruginosa biofilm formation inhibitors, primary screen, PAO1 strain, BacTiter-Glo luminescence, LB-PBS (AID 1144). The following applies: 12 h, higher = more signal.
A short description of assay [4]: CREB reporter modulators without forskolin, primary screen, cell-based, PC12, CRE-LacZ reporter, unstimulated (AID 1145). As to conditions: no forskolin, luminescence, 4.5 h, higher = more signal, called active from +8 up or from −8 down.
The nature of assay [5]: CREB reporter modulators under forskolin, primary screen, cell-based, PC12, CRE-LacZ reporter, forskolin-stimulated (AID 1146).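 Note: PC12 cells with 6xCRE LacZ reporter stimulated by forskolin 10 µM; beta-galactosidase reporter signal reflecting CREB driven transcription.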 The following applies: luminescence, 4.5 h, higher = more signal, called active from +8 up or from −8 down.
The target in assay [6] is Streptavidin (Streptomyces avidinii) (UniProt P22629). The assay can be described thus: streptavidin binders on small-molecule microarray, primary screen, artefact control for SMM compound annotation, biophysical, 635/667 nm fluorescence (AID 1147).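 Note: signal reflects streptavidin binding to arrayed compounds as a control protein.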 As to conditions: streptavidin binding, higher = more signal.
A short description of assay [7]: small-molecule binders of probe aInhba, primary screen, biochemical, small-molecule microarray, 635/667 nm fluorescence (AID 1148).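 Note: score merges 667nm spot fluorescence with signal-to-noise for antibody binding to printed compounds.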 As to conditions: higher = more signal.
Assay [8] deals with Torsin-1A (Homo sapiens) (UniProt O14656). Put plainly: torsin A binders from cell lysate, primary screen, small-molecule microarray, wild-type, 635/667 nm (AID 1149). As to conditions: COS7 hTOR1A-WT lysate, 635 nm fluorescence, higher = more signal.
For assay [9] the target is unchanged. The assay can be described thus: small-molecule binders of mutant TOR1A in lysate, primary screen, cell lysate, small-molecule microarray, COS7 lysate, 635/667 nm fluorescence (AID 1150).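 Note: score pools 667 nm emission and signal to noise measuring lysate protein binding.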 As to conditions: COS7 hTOR1A mutant lysate, 635 nm fluorescence, higher = more signal.
In assay [10] the test system is Sonic hedgehog protein (Shh). The assay can be described thus: small-molecule binders of Shh protein, primary screen, biochemical, small-molecule microarray, 635/667 nm fluorescence (AID 1151).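 Note: Shh protein binding to compounds spotted on small-molecule microarray slides; score combines spot fluorescence intensity with signal-to-noise across triplicate slides.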 The following applies: small-molecule microarray binding, 635 nm fluorescence; higher = more signal.
Assay [11] is described as follows: E. coli DRC41 culture turbidity changes, primary screen, E. coli filamentation inducer project, strain DRC41, OD650, 48 h (AID 1152).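 Note: E. coli MC1000 strain DRC41 lacking acrAB efflux pump and sulA.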 As to conditions: E. coli DRC41 (acrAB sulA), higher = more signal, called active from +8 up or from −8 down.
Assay [12] is described as follows: small-molecule binders of probe aLefty1, primary screen, biochemical, small-molecule microarray, 635/667 nm fluorescence (AID 1153).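 Note: score merges spot fluorescence with signal-to-noise ratio from the scanned slide images.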 The following applies: higher = more signal.
Assay [13] is described as follows: PSAC antagonists in infected red cells, primary screen, cell-based, P. falciparum Indochina, OD700, 1 h (AID 1154). As to conditions: P. falciparum Indochina infected RBC osmotic lysis, higher = more signal, called active from +8 up or from −8 down.
Assay [14] in a line: PSAC antagonists in infected red cells, primary screen, cell-based, P. falciparum Indochina, OD700, 2 h (AID 1155).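 Note: lysis reports solute entry through the parasite surface anion channel PSAC; channel blockers reduce lysis of infected cells.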 The following applies: P. falciparum Indochina infected erythrocytes, osmotic lysis OD700; higher = more signal, called active from +8 up or from −8 down.
Assay [15] is described as follows: osmotic lysis modulators in infected erythrocytes, primary screen, PSAC antagonist project, cell-based, P. falciparum Indochina, OD700, 3 h (AID 1156). As to conditions: higher = more signal, called active from +8 up or from −8 down.
Assay [16] is described as follows: PSAC antagonists in infected red cells, primary screen, cell-based, P. falciparum Indochina, OD700, 18 h (AID 1157). The following applies: P. falciparum Indochina infected erythrocytes, osmotic lysis OD700, 18 h; higher = more signal, called active from +8 up or from −8 down.
Assay [17] can be described thus: modulators of S6 phosphorylation in cells, primary screen, cell-based, A549, cytoblot, luminescence, serum-stimulated (AID 1158).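 Note: serum-stimulated A549 lung adenocarcinoma cells; signal is phosphorylated S6 detected by cytoblot immunostaining with HRP secondary.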 The following applies: A549 phospho-S6 cytoblot, 5 h, higher = more signal.
In assay [18] the target is NADPH oxidase 2 (Homo sapiens) (UniProt P04839). Put plainly: NOX2-dependent H2O2 signal modulators, primary screen, NOX inhibitor project, cell-based, HEK293-NOX2, PMA-stimulated, Amplex Red fluorescence (AID 1159). Note: test concentration not given here. As to conditions: 45 min, higher = more signal, called active from +8 up or from −8 down.
Assay [19] concerns the target NADPH oxidase 4 (Homo sapiens) (UniProt Q9NPH5). The assay can be described thus: NOX4-dependent H2O2 signal modulators, primary screen, NOX inhibitor project, cell-based, HEK293-NOX4, tetracycline-induced, Amplex Red fluorescence (AID 1160). As to conditions: 45 min, higher = more signal, called active from +8 up or from −8 down.
Assay [20] concerns the target NADPH oxidase 5 (Homo sapiens) (UniProt Q96PH1). Put plainly: NOX5-dependent H2O2 signal modulators, primary screen, NOX inhibitor project, cell-based, HEK293-NOX5, Amplex Red fluorescence (AID 1161). The following applies: HEK293-NOX5, ionomycin, 45 min, higher = more signal.

Activity calls are given as the source filed them. Unless noted, the rule behind the calls is not given here.

NADPH oxidase 2 (Homo sapiens), sequence (P04839 whole entry, looked up): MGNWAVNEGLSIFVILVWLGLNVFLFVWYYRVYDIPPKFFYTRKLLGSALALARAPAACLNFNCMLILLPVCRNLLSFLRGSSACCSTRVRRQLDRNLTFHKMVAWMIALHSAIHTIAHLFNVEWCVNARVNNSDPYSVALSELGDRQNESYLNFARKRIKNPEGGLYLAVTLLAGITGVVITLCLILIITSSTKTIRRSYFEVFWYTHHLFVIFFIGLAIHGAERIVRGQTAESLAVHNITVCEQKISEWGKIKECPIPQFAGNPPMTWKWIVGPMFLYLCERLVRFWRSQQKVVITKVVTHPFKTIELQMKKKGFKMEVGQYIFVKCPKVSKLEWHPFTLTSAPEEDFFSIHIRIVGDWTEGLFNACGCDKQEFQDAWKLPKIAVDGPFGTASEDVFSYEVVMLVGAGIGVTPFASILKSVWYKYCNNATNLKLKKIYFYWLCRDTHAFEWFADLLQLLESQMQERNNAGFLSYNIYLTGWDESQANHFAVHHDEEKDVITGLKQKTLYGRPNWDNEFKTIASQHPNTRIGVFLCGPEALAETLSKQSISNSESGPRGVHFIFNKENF
Streptavidin (Streptomyces avidinii), sequence (P22629 whole entry, looked up): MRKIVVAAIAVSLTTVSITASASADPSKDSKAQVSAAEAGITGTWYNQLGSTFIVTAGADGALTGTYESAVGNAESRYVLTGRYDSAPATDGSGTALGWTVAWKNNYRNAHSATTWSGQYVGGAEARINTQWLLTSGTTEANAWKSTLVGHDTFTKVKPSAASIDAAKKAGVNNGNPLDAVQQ
Torsin-1A (Homo sapiens), sequence (O14656 whole entry, looked up): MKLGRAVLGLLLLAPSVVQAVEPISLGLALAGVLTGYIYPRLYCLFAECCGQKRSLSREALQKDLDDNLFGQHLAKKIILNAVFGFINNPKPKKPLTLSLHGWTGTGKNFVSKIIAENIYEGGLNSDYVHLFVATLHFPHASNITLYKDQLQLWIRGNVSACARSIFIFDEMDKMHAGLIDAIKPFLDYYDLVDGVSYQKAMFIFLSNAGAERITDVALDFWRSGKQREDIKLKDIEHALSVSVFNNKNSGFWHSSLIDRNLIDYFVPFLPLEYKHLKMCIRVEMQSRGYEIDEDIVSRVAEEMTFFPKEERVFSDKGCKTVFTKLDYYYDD
NADPH oxidase 5 (Homo sapiens), sequence (Q96PH1 whole entry, looked up): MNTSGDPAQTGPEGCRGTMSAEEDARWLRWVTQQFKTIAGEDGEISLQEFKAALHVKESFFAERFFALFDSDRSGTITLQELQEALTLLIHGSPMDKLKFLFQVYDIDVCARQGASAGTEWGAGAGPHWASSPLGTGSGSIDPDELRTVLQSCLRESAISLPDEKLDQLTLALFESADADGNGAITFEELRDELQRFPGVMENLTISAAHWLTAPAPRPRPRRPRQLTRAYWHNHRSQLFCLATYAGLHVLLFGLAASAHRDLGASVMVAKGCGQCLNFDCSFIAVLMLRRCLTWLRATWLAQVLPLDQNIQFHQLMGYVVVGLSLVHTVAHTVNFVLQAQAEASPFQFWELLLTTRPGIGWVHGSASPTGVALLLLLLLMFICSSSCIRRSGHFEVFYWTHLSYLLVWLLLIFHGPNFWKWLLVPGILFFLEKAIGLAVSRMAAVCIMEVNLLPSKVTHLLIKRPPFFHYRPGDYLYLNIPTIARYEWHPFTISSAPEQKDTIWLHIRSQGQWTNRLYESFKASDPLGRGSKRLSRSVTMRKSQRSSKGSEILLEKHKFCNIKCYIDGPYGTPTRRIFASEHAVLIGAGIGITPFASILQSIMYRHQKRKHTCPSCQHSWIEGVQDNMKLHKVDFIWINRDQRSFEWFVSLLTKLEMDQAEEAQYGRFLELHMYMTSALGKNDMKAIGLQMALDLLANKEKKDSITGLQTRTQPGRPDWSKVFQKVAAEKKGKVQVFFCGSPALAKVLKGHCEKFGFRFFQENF
NADPH oxidase 4 (Homo sapiens), sequence (Q9NPH5 whole entry, looked up): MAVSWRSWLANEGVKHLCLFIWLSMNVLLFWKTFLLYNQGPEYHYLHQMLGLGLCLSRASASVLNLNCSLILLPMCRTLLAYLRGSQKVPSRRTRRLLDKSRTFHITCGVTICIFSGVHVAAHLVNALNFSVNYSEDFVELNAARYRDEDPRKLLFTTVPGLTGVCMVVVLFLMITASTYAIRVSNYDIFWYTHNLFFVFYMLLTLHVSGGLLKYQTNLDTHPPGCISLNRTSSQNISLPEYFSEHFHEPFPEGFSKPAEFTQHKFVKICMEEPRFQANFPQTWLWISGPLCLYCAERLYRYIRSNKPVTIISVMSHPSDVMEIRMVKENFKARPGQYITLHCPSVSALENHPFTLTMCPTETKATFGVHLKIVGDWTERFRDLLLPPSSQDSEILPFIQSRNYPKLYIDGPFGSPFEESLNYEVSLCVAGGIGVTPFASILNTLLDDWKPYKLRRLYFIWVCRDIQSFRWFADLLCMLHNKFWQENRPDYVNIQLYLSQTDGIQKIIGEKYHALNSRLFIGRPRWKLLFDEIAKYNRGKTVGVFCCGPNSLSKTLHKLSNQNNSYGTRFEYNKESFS

In the case of `CC[C@@H](c1ccccc1)n1c(=O)n2n(c1=O)[C@H]1[C@H](O)[C@@H]3O[C@@H]3C(=NOCC=C(C)CCC=C(C)C)[C@H]1CC2`, the composite z-score in [1] was 0.33; in [6], -0.124; in assay [7], -0.0963; in the assay with Torsin-1A (Homo sapiens) [8], 0.216; with Torsin-1A (Homo sapiens) [9], 0.366; in [10], 1.88. In assay [12], the composite z-score is -0.241. Besides, the z-score in assay [2] was -1.53 (inactive); in assay [3] it was 0.0433 (inactive); in [4], 1.07 (inactive); in assay [5], 0.889 (inactive); in assay [11] it was -1.15 (inactive); in assay [13], 1.27 (inactive). The z-score was 0.719 (inactive) in assay [14]; 0.0313 (inactive) in assay [15]; 0.355 (inactive) in assay [16]; -0.45 in [17]; 2.38 (inactive) in [18]; -1.85 (inactive) in assay [19]. This molecule yielded a z-score in assay [20] of -1.35.
For `CN1C(=O)C2C=CC(C(O)c3ccc(Br)cc3)N(N(c3ccccc3)c3ccccc3)C2C1=O` (stereo not given), the composite z-score in assay [1] was -0.0158; in assay [6] it was 1.04; in assay [7] it was -0.0375; with Torsin-1A (Homo sapiens) [8], 0.293; with Torsin-1A (Homo sapiens) [9], -0.135; in [10] it was -0.583. The molecule also had a composite z-score in [12] of 0.446. The z-score in [2] was -0.776 (inactive); in assay [3], -1.19 (inactive); in [4], 1 (inactive); in assay [5], -0.342 (inactive); in [11], -1.19 (inactive); in [13], 15.4 (active). The z-score in assay [14] was 3.08 (inactive); in assay [15], 0.948 (inactive); in [16], 1.76 (inactive); in assay [17], -0.0423; in assay [18], 1.2 (inactive); in assay [19] it was 0.184 (inactive). The same molecule showed a z-score in assay [20] of 0.24.
In the case of `O=C(NN=C1C[C@@H](O)[C@@H](O)[C@@H]2[C@@H]3C(=O)N(c4cccc(Oc5ccccc5)c4)C(=O)[C@@H]3CC[C@@H]12)OCc1ccccc1`, the composite z-score was -0.0255 in [1]; 0.504 in assay [6]; -0.183 in assay [7]; 0.212 with Torsin-1A (Homo sapiens) [8]; 0.31 in the assay with Torsin-1A (Homo sapiens) [9]; -0.376 in assay [10]. Moreover, in assay [12], the composite z-score amounted to 0.101. Also, the z-score is -0.033 (inactive) in [2]; -0.0198 (inactive) in [3]; 1.6 (inactive) in assay [4]; -0.227 (inactive) in [5]; -0.385 (inactive) in assay [11]; 2.57 (inactive) in assay [13]. For the same molecule, the z-score in assay [14] was 0.237 (inactive); in assay [15], 1.09 (inactive); in assay [16] it was 0.0572 (inactive); in [17] it was -0.818; in [18], 1.05 (inactive); in [19], -2.06 (inactive). Besides, the z-score in assay [20] was determined as 0.134.
On to `O=C(NN=C1C[C@@H](O)[C@@H](O)[C@@H]2[C@@H]3C(=O)N(c4ccc(F)cc4F)C(=O)[C@@H]3CC[C@@H]12)OCc1ccccc1`, for which the composite z-score was -0.132 in assay [1]; 0.98 in [6]; -0.128 in assay [7]; 0.871 with Torsin-1A (Homo sapiens) [8]; 0.464 in the assay with Torsin-1A (Homo sapiens) [9]; -0.33 in [10]. Besides, the composite z-score in [12] was 0.0536. Further, the z-score in [2] was 0.375 (inactive); in assay [3] it was 1.21 (inactive); in assay [4], 0.16 (inactive); in assay [5], 0.829 (inactive); in assay [11], 0.113 (inactive); in [13], 3.79 (inactive). The z-score is 0.326 (inactive) in assay [14]; -0.479 (inactive) in assay [15]; 0.0094 (inactive) in assay [16]; -0.849 in assay [17]; 1.56 (inactive) in [18]; 0.882 (inactive) in assay [19]. Further, the z-score in [20] was found to be 0.0449.
`Cc1cc2c(nc1C)CCCN2CC(C)ON=C1[C@H]2CCn3c(=O)n(-c4ccccc4)c(=O)n3[C@H]2[C@H](O)[C@@H]2O[C@H]12` (stereo not given in full): the composite z-score in assay [1] was 0.337; in assay [6], 0.196; in assay [7], 0.0301; with Torsin-1A (Homo sapiens) [8], -0.0339; in the assay with Torsin-1A (Homo sapiens) [9] it was 0.246; in assay [10], 1.03. The same molecule came in with a composite z-score in assay [12] of 0.0037. The z-score in [2] is 0.357 (inactive); in assay [3], -0.258 (inactive); in assay [4], 0.415 (inactive); in assay [5], 0.533 (inactive); in assay [11], -1.46 (inactive); in assay [13] it was 1.21 (inactive). The z-score in assay [14] is 0.283 (inactive); in assay [15] it was 1.27 (inactive); in [16] it was 0.513 (inactive); in [17], -0.415; in assay [18] it was -0.435 (inactive); in assay [19], -0.00359 (inactive). The z-score in [20] was -0.832.
Regarding `C=C(CCCC)C(=O)CC[C@@H](OC(C)=O)c1cccc(OCCO)c1`, the composite z-score in [1] is 0.0837; in [6] it was -0.543; in assay [7], -0.21; in the assay with Torsin-1A (Homo sapiens) [8] it was 1.29; in the assay with Torsin-1A (Homo sapiens) [9], 0.594; in assay [10] it was 1.56. In [12], the composite z-score is -0.101. Further, the z-score in assay [2] was -7.53 (inactive); in assay [3], -0.0381 (inactive); in [4], 9.03 (active); in assay [5] it was 2.58 (inactive); in assay [11] it was -0.462 (inactive); in assay [13] it was 2.82 (inactive). Besides, the z-score in assay [14] is 1.81 (inactive); in assay [15], -1.27 (inactive); in [16], 0.822 (inactive); in [17], 0.0149; in [18], -1.14 (inactive); in assay [19], -1.3 (inactive). This molecule also showed a z-score in assay [20] of -3.02.
In the case of `CC(C)CON=C1C[C@@H](O)[C@@H](O)[C@@H]2[C@@H]3C(=O)N(C[C@@H]4CCCO4)C(=O)[C@@H]3CC[C@H]12`, the composite z-score in [1] was -0.0313; in [6], -0.23; in [7], -0.128; in the assay with Torsin-1A (Homo sapiens) [8], 0.0672; with Torsin-1A (Homo sapiens) [9], 1.49; in assay [10] it was 0.819. Further, in [12], the composite z-score was -0.0559. In addition, the z-score was -1.36 (inactive) in assay [2]; 1.34 (inactive) in assay [3]; -1.02 (inactive) in [4]; -0.296 (inactive) in [5]; 0.165 (inactive) in assay [11]; 0.0811 (inactive) in assay [13]. The z-score was 0.449 (inactive) in assay [14]; -0.425 (inactive) in [15]; -0.0131 (inactive) in assay [16]; -0.383 in assay [17]; 0.202 (inactive) in assay [18]; 0.313 (inactive) in assay [19]. The z-score in [20] was -0.61.
As to `CC(CCN1CCCCc2nc(C)c(C)cc21)=NOC(C)CN1CCCc2nc(C)c(C)cc21` (stereo not given), the composite z-score in [1] was determined as 0.871; in assay [6] it was 1.42; in assay [7], 0.637; in the assay with Torsin-1A (Homo sapiens) [8] it was 1.19; with Torsin-1A (Homo sapiens) [9], 0.863; in [10], 1.73. The molecule also gave a composite z-score in assay [12] of 0.79. For the same molecule, the z-score in assay [2] was -0.191 (inactive); in assay [3], -0.812 (inactive); in assay [4], -0.24 (inactive); in assay [5] it was 0.0936 (inactive); in assay [11], -1.7 (inactive); in assay [13] it was 1.6 (inactive). The z-score is 0.549 (inactive) in assay [14]; -0.19 (inactive) in [15]; 0.488 (inactive) in assay [16]; -0.569 in assay [17]; -1 (inactive) in assay [18]; 0.11 (inactive) in assay [19]. In assay [20], the z-score was -1.79.

These data come from PubChem BioAssay.
